Assay results: PubChem BioAssay
Activity calls are given as the source filed them.

How the values were obtained:
[1] = compounds binding Alexa647 anti-His antibody – biochemical, small-molecule microarray, 635 nm fluorescence, artefact control for SMM control protein annotation, primary screen (AID 1128); details: higher = more signal;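 also: score merges feature fluorescence with signal-to-noise for each printed compound spot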
[2] = tested on: Human papillomavirus type 1a E7 protein (residues 1-88); experiment: HPV1a E7 small-molecule binders, primary screen, biochemical, small-molecule microarray, residues 1-88, 635 nm (AID 1129); details: small-molecule microarray binding, fluorescence 635 nm; higher = more signal
[3] = target: Focal adhesion kinase 1 (Homo sapiens) (UniProt Q05397); experiment: PTK2 protein binding on printed compound slides – biochemical, small-molecule microarray, 635/667 nm fluorescence, BSA, DTT, primary screen (AID 1130); details: 635 nm fluorescence, higher = more signal;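 also: composite of spot emission at 667 nm and signal to noise over triplicate slides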
Chain of Focal adhesion kinase 1 (Homo sapiens) (Q05397 whole entry, looked up): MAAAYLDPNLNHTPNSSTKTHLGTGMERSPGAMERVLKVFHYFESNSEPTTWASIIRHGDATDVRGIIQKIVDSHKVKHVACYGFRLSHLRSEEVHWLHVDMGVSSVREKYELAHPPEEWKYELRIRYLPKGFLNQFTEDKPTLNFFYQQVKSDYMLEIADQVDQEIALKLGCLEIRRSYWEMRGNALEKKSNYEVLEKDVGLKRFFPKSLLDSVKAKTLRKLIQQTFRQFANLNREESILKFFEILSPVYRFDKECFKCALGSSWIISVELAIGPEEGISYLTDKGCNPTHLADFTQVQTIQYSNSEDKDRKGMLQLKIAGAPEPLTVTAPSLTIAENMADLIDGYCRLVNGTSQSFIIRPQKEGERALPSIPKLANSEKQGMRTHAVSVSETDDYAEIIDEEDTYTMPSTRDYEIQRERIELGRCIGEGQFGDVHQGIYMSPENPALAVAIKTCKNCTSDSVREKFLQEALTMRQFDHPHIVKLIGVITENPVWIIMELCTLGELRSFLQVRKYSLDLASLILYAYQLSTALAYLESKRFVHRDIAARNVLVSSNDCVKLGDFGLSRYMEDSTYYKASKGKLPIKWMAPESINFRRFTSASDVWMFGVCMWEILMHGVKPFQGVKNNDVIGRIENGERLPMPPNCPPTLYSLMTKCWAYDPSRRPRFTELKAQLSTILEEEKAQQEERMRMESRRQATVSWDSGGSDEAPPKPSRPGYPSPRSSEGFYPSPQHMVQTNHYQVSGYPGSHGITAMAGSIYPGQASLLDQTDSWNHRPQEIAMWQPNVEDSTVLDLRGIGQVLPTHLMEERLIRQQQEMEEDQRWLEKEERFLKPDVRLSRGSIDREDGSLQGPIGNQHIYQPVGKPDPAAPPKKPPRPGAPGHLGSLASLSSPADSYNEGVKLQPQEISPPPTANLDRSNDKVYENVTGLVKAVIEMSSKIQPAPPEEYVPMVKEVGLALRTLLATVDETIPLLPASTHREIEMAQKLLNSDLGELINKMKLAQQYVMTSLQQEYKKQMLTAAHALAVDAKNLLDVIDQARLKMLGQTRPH

[4] = tested on: Fibrinogen (Alexa647-labelled); experiment: Alexa647-fibrinogen binding to printed small molecules – biochemical, small-molecule microarray, 635/667 nm fluorescence, artefact control for SMM control-protein annotation, profiling panel (AID 1131); details: fibrinogen-A647 binding fluorescence, higher = more signal;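 also: z-score merges 667 nm fluorescence with per-spot signal-to-noise over triplicate slides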
[5] = target: Follistatin (Homo sapiens) (UniProt P19883); experiment: FST protein binding to printed compounds – biochemical, small-molecule microarray, 635/667 nm fluorescence, primary screen (AID 1132); details: 635 nm fluorescence, higher = more signal
Chain of Follistatin (Homo sapiens) (P19883 whole entry, looked up): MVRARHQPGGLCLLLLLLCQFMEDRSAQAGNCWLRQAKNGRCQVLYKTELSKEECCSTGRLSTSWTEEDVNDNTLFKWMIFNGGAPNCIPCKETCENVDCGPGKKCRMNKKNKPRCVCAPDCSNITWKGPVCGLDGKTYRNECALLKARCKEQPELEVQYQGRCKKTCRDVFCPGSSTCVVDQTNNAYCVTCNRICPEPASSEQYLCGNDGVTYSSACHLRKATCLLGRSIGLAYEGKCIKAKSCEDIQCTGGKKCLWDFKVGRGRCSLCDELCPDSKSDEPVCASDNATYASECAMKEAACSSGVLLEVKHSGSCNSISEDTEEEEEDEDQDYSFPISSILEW

[6] = target: Fibroblast growth factor 2 (Homo sapiens) (UniProt P09038); experiment: basic fibroblast growth factor binding to printed compounds – biochemical, small-molecule microarray, 635/667 nm fluorescence, primary screen (AID 1133); details: FGF2, fluorescence 635/667, higher = more signal
Chain of Fibroblast growth factor 2 (Homo sapiens) (P09038 whole entry, looked up): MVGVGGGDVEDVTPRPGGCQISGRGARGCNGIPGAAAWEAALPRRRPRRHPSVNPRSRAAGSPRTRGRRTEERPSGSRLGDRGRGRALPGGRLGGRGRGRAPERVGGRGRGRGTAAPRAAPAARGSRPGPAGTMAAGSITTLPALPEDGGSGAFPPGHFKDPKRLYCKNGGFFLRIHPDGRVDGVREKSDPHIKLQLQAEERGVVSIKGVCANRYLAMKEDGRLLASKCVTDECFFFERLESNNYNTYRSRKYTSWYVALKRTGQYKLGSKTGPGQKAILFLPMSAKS

[7] = JC-1 mitochondrial potential readout, lung cancer cells – cell-based, A549, JC-1 fluorescence, basal, 24 h, 100 nL, profiling panel (AID 1138); details: higher = more signal;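 also: A549 lung adenocarcinoma cells under basal conditions with no added stimulus; test concentration not given here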
[8] = tested on: Lefty1; experiment: Lefty1 protein binding to printed compounds – biochemical, small-molecule microarray, 635/667 nm fluorescence, primary screen (AID 1139); details: fluorescence 635/667, higher = more signal
[9] = tested on: wheat germ agglutinin (Triticum aestivum), Alexa647-labelled; experiment: Alexa647-WGA lectin binding to printed small molecules – biochemical, small-molecule microarray, 635/667 nm fluorescence, artefact control for SMM control-protein annotation, profiling panel (AID 1140); details: WGA-A647 binding, 635 nm fluorescence, higher = more signal;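 also: score merges 667 nm feature emission with signal to noise over triplicate slides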
[10] = target: Luciferin 4-monooxygenase (Photinus pyralis) (UniProt P08659); experiment: inhibition of purified Photinus pyralis luciferase – biochemical, luminescence, purified enzyme, 2006 set, primary screen (AID 1141); details: purified firefly luciferase, SteadyGlo luminescence, 30 min; higher = more signal, called active from +8 up or from −8 down;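 also: cell-free assay with purified firefly luciferase at 100 ng per well in PBS; test concentration not given here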
Chain of Luciferin 4-monooxygenase (Photinus pyralis) (P08659 whole entry, looked up): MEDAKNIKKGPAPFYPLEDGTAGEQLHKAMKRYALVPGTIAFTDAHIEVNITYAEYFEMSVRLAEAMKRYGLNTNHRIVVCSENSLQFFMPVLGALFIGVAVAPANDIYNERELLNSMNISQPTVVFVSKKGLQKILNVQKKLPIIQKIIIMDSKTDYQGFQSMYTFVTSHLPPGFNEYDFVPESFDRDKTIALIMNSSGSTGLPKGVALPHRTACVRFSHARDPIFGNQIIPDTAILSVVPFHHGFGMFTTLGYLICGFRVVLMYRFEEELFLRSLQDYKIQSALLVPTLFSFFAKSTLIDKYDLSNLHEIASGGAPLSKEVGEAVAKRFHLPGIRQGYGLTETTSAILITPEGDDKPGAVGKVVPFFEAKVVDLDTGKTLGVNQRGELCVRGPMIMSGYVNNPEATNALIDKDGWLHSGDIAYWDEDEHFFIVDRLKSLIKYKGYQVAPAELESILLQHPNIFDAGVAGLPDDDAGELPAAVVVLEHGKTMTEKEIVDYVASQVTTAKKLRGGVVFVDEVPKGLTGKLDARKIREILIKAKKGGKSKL

Compound | composite z-score [1] | composite z-score [2] | composite z-score [3] | composite z-score [4] | composite z-score [5] | composite z-score [6] | z-score [7] | composite z-score [8] | composite z-score [9] | z-score [10]
COc1ccc(CCNC(=O)[C@@]2(c3ccc([N+](=O)[O-])cc3)CC(=O)N(C(C)C)[C@@H]2c2ccc(CO)cc2)cc1 | -0.601 | -0.622 | -0.637 | -2.13 | -0.669 | -0.848 | 0.774 | -2.2 | -0.81 | -0.939 (inactive)
C=CC[C@]1(C(N)=O)N=C(c2ccc(OCCCO)cc2)O[C@H]1c1ccccc1CN=[N+]=[N-] | 3.2 | 0.928 | 0.409 | 1.01 | 0.653 | -0.373 | 0.766 | -0.484 | 1.43 | -1.47 (inactive)
C=CCNC(=O)[C@H]1[C@@H]2C(=O)O[C@@H](c3ccccc3)[C@@H](c3ccccc3)N2[C@@H](c2ccc(O)cc2)[C@]12C(=O)Nc1ccc(C#CCNC(N)=O)cc12 | -1.09 | -0.572 | 0.199 | -1.04 | 0.094 | -0.415 | -0.171 | -0.886 | -0.52 | -1.25 (inactive)
COC(=O)[C@@]1(Cc2ccc(OC)cc2)[C@H]2c3cc(C(=O)N(C)C)n(Cc4ccc(C)c(F)c4F)c3C[C@H]2CN1C(=O)c1ccccc1 | 0.158 | 0.713 | 0.0211 | 0.746 | -0.266 | -0.869 | 0.0287 | -0.826 | 0.546 | 2.24 (inactive)
COCCOC(=O)N1C(=O)[C@@]2(c3cc(C#CC4=CCCCC4)ccc31)[C@H](c1ccc(O)cc1)N1[C@H](c3ccccc3)[C@H](c3ccccc3)OC(=O)[C@H]1[C@@H]2C(=O)N1CCCCCCC1 | 0.31 | 1.15 | 1.45 | 0.694 | 1.23 | 1.22 | 1.99 | 1.12 | 0.576 | -1.72 (inactive)
O=C1C2C=CC(C(O)Cc3ccccc3)N(Nc3ccc([N+](=O)[O-])cc3)C2C(=O)N1c1ccccc1 (stereo not given) | 1.46 | 1.01 | 0.331 | 0.405 | 0.252 | -0.165 | -0.75 | -0.0551 | 0.245 | 1.36 (inactive)
Cc1cc(C)c(C(O)C2C=CC3C(=O)N(C)C(=O)C3N2N2CCCCC2)c(C)c1 (stereo not given) | 2.16 | 1.18 | -0.193 | 0.985 | 1.28 | 0.994 | 0.85 | -0.0675 | 0.799 | 0.915 (inactive)
CO[C@H]1COC(=O)[C@H](CCSC)NC(=O)CC=C[C@@H](C)COC(=O)[C@@H](OCc2ccccc2)C=C[C@@H]1C | -0.155 | -0.762 | -0.36 | -1.22 | 1.18 | 1.46 | 0.676 | 1.63 | -1.02 | -1.12 (inactive)
CC1CC/C=C\[C@H]2OC34C=CCN(Cn5nnc6ccccc65)C(=O)[C@H]3N(C(C)CO)C(=O)[C@@H]4C2C(=O)O1 (stereo not given in full) | 0.52 | -1.01 | -0.305 | -0.559 | -0.491 | -1.01 | 0.417 | -0.328 | -0.462 | -0.223 (inactive)
CO[C@@H]1COC(=O)[C@H](COCc2ccccc2)NC(=O)CC=C[C@@H](C)[C@H](OC)COC(=O)[C@H](COCc2ccccc2)NC(=O)CC=C[C@H]1C | -0.156 | -0.47 | -0.0624 | -0.201 | 0.59 | 0.622 | 0.952 | 0.886 | -0.915 | -0.901 (inactive)
C=CCc1cccc([C@H]2N[C@H](C(=O)O)CC[C@@H]2C)c1 | 0.7 | 0.297 | 1.34 | 0.172 | 0.648 | 0.972 | 0.809 | 0.825 | -0.173 | -0.42 (inactive)
C=CCC(OC(C)=O)[C@@H]1[C@@H](N(Cc2ccc(-c3ccccc3)cc2)C(=O)c2ccc(C)cc2)c2cc(OCCCO)ccc2N1C(=O)c1ccc(-c2ccccc2)cc1 (stereo not given in full) | -0.958 | 0.438 | 0.248 | -0.195 | 0.217 | 0.0217 | 2.98 | -0.166 | 0.258 | -1.81 (inactive)
C[C@@H]1CC[C@H]2C(=O)N3[C@@H](CC[C@@H](C)[C@@H]3c3cccc(N4CCOCC4)c3)C(=O)N2[C@H]1c1cccc(N2CCOCC2)c1 | 0.181 | 0.978 | 0.0379 | 0.815 | 1.16 | 1.16 | 1.05 | 1.47 | 0.964 | -1.23 (inactive)
CC(C)[Si]1(C(C)C)O[C@@H](c2ccccc2)c2cc(C3CC3)nc(-c3ccc(Oc4ccccc4)cc3)c21 | -1.14 | -0.889 | -0.323 | -0.812 | -0.591 | -0.192 | 1.55 | -0.315 | -1.33 | -0.626 (inactive)
COc1ccc(C(O)C2C=CC3C(=O)N(C)C(=O)C3N2N2CCCCC2)cc1OCc1ccccc1 (stereo not given) | 1.31 | 1.2 | 0.391 | 0.838 | 0.795 | -0.444 | 0.0785 | -0.24 | 0.951 | -0.381 (inactive)
[N-]=[N+]=NCc1ccccc1C[C@@]1(C(=O)N2CCOCC2)N=C(c2ccc(OCCCO)cc2)O[C@@H]1c1ccccc1N=[N+]=[N-] | 1.8 | 1.22 | 0.662 | 0.9 | 1.12 | 0.267 | 1.4 | -0.123 | 1.37 | -8.34 (active)
